# Only some compounds are listed: those with a hit (about 4.7% of all), similar ones and a draw of the others.
# RecA splice inh – Mtb RecA intein splicing inhibitors, primary screen, biochemical, fluorescence, HTS; Protein RecA (Mycobacterium tuberculosis (strain ATCC 25618 / H37Rv)), P9WHJ3; cell-free RecA intein splicing; inhibition, % (concentration not given with the values); 290,000 compounds, 0.75% hits; in the data active = inhibition above about 30%
# Mtb FBA inh – Mtb FBA enzyme inhibitors, primary screen, biochemical, fluorescence, strain H37Rv; Fructose-bisphosphate aldolase (Mycobacterium tuberculosis (strain ATCC 25618 / H37Rv)), …; purified M. tuberculosis FBA, fluorescence read-out; inhibition, % at 1 µM; 360,000 compounds, 2.3% hits
# VHR inh abs – VHR1 phosphatase inhibitors, primary screen, biochemical, absorbance, uHTS | Dual specificity protein phosphatase 3 (Homo sapiens), P51452 | recombinant VHR phosphatase, pNPP absorbance | inhibition, % at 13.3 µM | 290,000 compounds, 0.52% hits; in the data active = inhibition above about 50%
# SARS 3CLpro inh – SARS-CoV 3CLpro protease inhibitors, primary screen, biochemical, quenched FRET; Replicase polyprotein 1ab (Severe acute respiratory syndrome coronavirus), P0C6X7; recombinant SARS-CoV 3CLpro, quenched FRET peptide cleavage; inhibition, % at 6 µM; 290,000 compounds, 0.14% hits; AID 1706, 2009; in the data active = inhibition above about 12%
# GDH-TPI counter-1 – GDH-TPI coupling enzyme inhibitors, primary screen, artefact control for M. tuberculosis FBA inhibitor project, biochemical, absorbance, full deck; GDH-TPI coupled enzyme counterscreen, NADH absorbance; inhibition, % at 4.8 µM; 360,000 compounds, 1.2% hits; AID 588335, 2011; in the data active = inhibition above about 30%
# CCHFV vOTU inh – CCHFV vOTU protease inhibitors, primary screen, biochemical, Pep-AMC substrate, fluorescence. inhibition, % at 11.5 µM. 370,000 compounds, 0.55% hits; in the data active = inhibition above about 30%
# Mtb FBA confirm – M. tuberculosis aldolase blockers, biochemical, fluorescence, strain H37Rv, confirmation | 5,600 compounds, 78% hits | purified M. tuberculosis FBA, fluorescence read-out | shares compounds with Mtb FBA inh | inhibition, % at 1 µM
# GDH-TPI counter-2 – GDH-TPI coupling enzyme inhibitors, artefact control for M. tuberculosis FBA inhibitor project, biochemical, fluorescence, high throughput; GDH-TPI coupled enzyme counterscreen; inhibition, % at 1 µM; shares compounds with Mtb FBA inh; 5,600 compounds, 81% hits; AID 652141, 2013; in the data active = inhibition above about 10%
# Hits are given with their value; n = inactive; x = no result shown; + = active, no number. Rule as the data show it, unless noted: active = inhibition above about 27%; inactive = the rest.
SMILES,RecA splice inh,Mtb FBA inh,VHR inh abs,SARS 3CLpro inh,GDH-TPI counter-1,CCHFV vOTU inh,Mtb FBA confirm,GDH-TPI counter-2
CC1CCC(NC(=O)Cn2cnc3sccc3c2=O)CC1 (stereo unspecified),x,n,x,x,n,n,x,x
O=C(COc1cccc(F)c1)Nc1nc(-c2ccncc2)cs1,x,n,x,x,n,n,x,x
Cc1ccc(CNC(=O)CN(C(=O)C2(C)CC(=O)N=C3C=CC=CN32)c2ccccc2)cc1 (stereo unspecified),n,74,n,n,n,n,n,n
Cc1cc(-c2ccccc2)nc2oc(C(=O)NN)c(N)c12,n,39,n,n,n,n,55,44
COc1ccc(-c2cc3nc(-c4ccccc4)cc(N4CCN(C(=O)c5ccoc5)CC4)n3n2)cc1,x,55.6,x,x,n,n,47.8,36.1
COc1ccc(-c2nc3ccccn3c2NCc2ccc3c(c2)OCO3)cc1,n,n,n,n,n,n,x,x
COc1ccc(-c2ccc(-c3nc4ccc(C)cn4c3NC3CCCCC3)cc2OC)cc1,n,54,x,x,n,n,+,185
COC(=O)c1oc2nc(C)cc(C)c2c1N,n,69,n,n,n,n,47,40
Cc1ccc(C(=O)N2CCC(N3CCC(C(=O)N4CCOCC4)CC3)CC2)cc1,x,n,x,x,n,n,x,x
Cc1noc2ncnc(N3CCCC3)c12,n,n,n,n,n,n,x,x
CCCCCn1c(=N)c(S(=O)(=O)c2ccc(Cl)cc2)cc2c(=O)n3cccc(C)c3nc21,n,n,n,n,n,x,x,x
CC1=CC2=NC(=O)CC(C)(C(=O)N(CC(=O)NC(C)(C)C)C3CCCC3)N2C=C1 (stereo unspecified),n,n,n,n,n,n,x,x
CN(C)C1=NCC(CSC(=N)N)S1 (stereo unspecified),n,68,n,n,n,n,200,175
O=C(c1ccc2c3n(nc2c1)-c1ccccc1CO3)N1CCCCC1,n,n,n,x,n,n,x,x
C[C@@H](CSc1ccccc1)CN1CC[C@H](NC(=O)OCc2ccccc2)CCC1=O,n,n,n,n,n,n,x,x
CCOC(=O)C1=CCC(c2ccc([N+](=O)[O-])cc2)N(S(=O)(=O)c2ccc(C)cc2)C1 (stereo unspecified),x,x,x,x,x,n,x,x
O=C(O)CC1CCC1CC(=O)O (stereo unspecified),x,n,x,x,n,n,x,x
O=[N+]([O-])c1cccc(C=Nc2cccc3ccccc23)c1O,38,39,n,n,n,n,179,157
OC[C@@H]1[C@@H](c2ccc(Cl)cc2)C(c2cccc(Cl)c2)=NN1c1ccccc1,x,63.3,x,x,n,n,158.3,102.1
CC(C)(C)c1ccc(/C=N/NC(=S)Nc2cccnc2)cc1,n,x,n,n,x,x,x,x
C[C@H]1C(=O)N(C)CCN1C(=O)c1ccc(OC2CCN(CCc3ccccc3)CC2)cc1,x,n,x,x,n,n,x,x
CCOc1cc(CN2CCCCC2)ccc1OC,n,n,n,n,n,n,x,x
Nc1c(-c2ccc(F)cc2)nc2ncccn12,x,x,x,x,x,n,x,x
Cn1c(N)c(C(=O)COC(=O)COc2ccccc2Cl)c(=O)n(C)c1=O,x,n,x,x,n,n,x,x
COc1ccc2cc(C(=O)C3CCCN(Cc4cccc(C)n4)C3)ccc2c1 (stereo unspecified),n,29,n,n,n,n,47,40
SMILES,RecA splice inh,Mtb FBA inh,VHR inh abs,SARS 3CLpro inh,GDH-TPI counter-1,CCHFV vOTU inh,Mtb FBA confirm,GDH-TPI counter-2
Cc1cc2nc(-c3cccnc3SCC(=O)NCc3ccco3)[nH]c2cc1C,n,40,x,n,n,n,n,n
CC1=CC(=O)Nc2ncccc2O1,x,61,x,x,n,n,84,76
CC(C)(C)NC(=O)C(c1ccc(O)cc1)N(Cc1ccco1)C(=O)CCC(=O)Nc1ccccn1 (stereo unspecified),n,n,n,n,n,n,x,x
CCn1c(=O)c2cc(C(=O)N3CCN(C(=O)c4ccco4)CC3)sc2c2ccccc21,x,x,n,n,x,x,x,x
O=c1cc(C(F)(F)F)c2sc(N3CCCCC3)nc2[nH]1,n,86,n,n,n,n,162,125
Nn1c(SCC(=O)Nc2ccc(C(=O)O)cc2)nnc1-c1ccco1,x,x,x,x,x,n,x,x
COc1ccc(OC)c(/C=N/NC(=O)c2c(C)nc3ccc(C)cn23)c1,n,78,n,n,n,n,105,88
Cc1ccn2cc(CCNC(=O)C3CC=CCC3C(=O)O)nc2c1 (stereo unspecified),x,31,n,n,n,n,+,+
Cc1nc2sc3c(O)cc(=O)[nH]c3c2c(C)c1C,n,33,n,n,n,n,73,69
COc1ccc2oc(C(=O)OCC(=O)N(Cc3ccccc3)C(C)C)c(C)c2c1,n,n,x,x,n,n,x,x
Cc1cccn2c(=O)c3cc(C#N)c(=N)n(Cc4cccnc4)c3nc12,x,n,x,n,n,n,x,x
COc1ccc2oc(C(=O)OCC(=O)Nc3ccc(C(=O)N(C)C)cc3)c(C)c2c1,n,27.7,n,n,n,n,44.2,44.4
COc1ccc(-n2ccnc2SCC(=O)NC2CCCC2)cc1,x,n,x,x,n,n,x,x
C=CCNC(=O)Nc1ccc2c(c1)[C@@]1(CC(=O)N(CC(C)C)C1c1ccccc1)C(=O)N2C (stereo partly specified),x,x,x,x,x,n,x,x
O=C(O)c1ccc(/C=N/NC(=O)c2cc(-c3cccs3)nc3ccccc23)cc1,n,31,n,n,n,n,+,+
S=c1[nH]nc(-c2ccccc2)n1CC1CCCO1 (stereo unspecified),x,n,n,n,n,n,x,x
Cc1ccn2c(NCc3ccccc3)c(-c3cccc(SC4CCCCC4)c3)nc2c1,x,28,x,x,n,n,39,30
